Data on 31 compounds can be found in ChEMBL document CHEMBL1157539, “Thousands of chemical starting points for antimalarial lead identification” (Nature, 2010).

Common to all, as to format: functional
Assay [1] concerns Plasmodium falciparum. Briefly: GSK_TCMDC: Inhibition of Plasmodium falciparum 3D7 in whole red blood cells, using parasite LDH activity as an index of growth. Test compounds present at 2uM.
Assay [2] concerns Plasmodium falciparum. Briefly: GSK_TCMDC: Inhibition of Plasmodium falciparum Dd2 in whole red blood cells, using parasite LDH activity as an index of growth. Test compounds present at 2uM.
Another assay has as its system HepG2. Briefly: GSK_TCMDC: Percent inhibition of human HepG2 cell line. Test compounds present at 10uM.

Regarding `Brc1ccc(C=NNc2nc3ccccc3[nH]2)cc1`, the Inhibition – broadly, the drop in the measured response relative to a control, in per cent – in the assay on Plasmodium falciparum [1] is on record as 100%; in the assay on Plasmodium falciparum [2], 90%; with HepG2, 0%.

In the case of `CCCN1CCC2(CC1)NC(C(=O)NCCC(C)C)Cc1c2[nH]c2cc(Cl)ccc12` (stereo not drawn), the Inhibition in the assay on Plasmodium falciparum [1] is on record as 86%; with Plasmodium falciparum [2], 0%; in the assay with HepG2, 13%.

As for `O=C(O)C(F)(F)F.Oc1ccc(CCNc2nc(NCCCOc3ccccc3-c3ccc(F)cc3)nc(N3CCNCC3)n2)cc1`, the Inhibition amounted to 85% with Plasmodium falciparum [1], 8% with Plasmodium falciparum [2] and 30% in the assay with HepG2.

Consider `Cc1cccc2nc(-c3ccc(-c4ccc(NC(=O)C(C)CN5CCN(C)CC5)cc4)s3)[nH]c12` (stereo not drawn), for which the Inhibition in the assay on Plasmodium falciparum [1] was 100%; in the assay with Plasmodium falciparum [2], 99%; with HepG2, 17%.

Consider `O=C(Nc1ccc(-c2csc(-c3nc4ccccc4[nH]3)c2)cc1)Nc1ccc(Cl)c(Cl)c1`, for which the Inhibition is listed as 93% in the assay with Plasmodium falciparum [1], 18% in the assay on Plasmodium falciparum [2] and 75% in the assay on HepG2.

Turning to `Cl.NOCCCCOc1ccc(Br)cc1`, the Inhibition worked out at 99% in the assay with Plasmodium falciparum [1], 0% in the assay on Plasmodium falciparum [2] and 0% in the assay with HepG2.

On to `CC(=O)Nc1ccc(C(=O)NC2CCN(c3ccnc4cc(Cl)ccc34)C2)cc1.O=C(O)C(F)(F)F` (stereo not drawn), for which the Inhibition in the assay with Plasmodium falciparum [1] turned out to be 100%; in the assay on Plasmodium falciparum [2] it was 100%; in the assay on HepG2 it was 1%.

`CCN1CCN(Cc2c(O)ccc3c(=O)c(Oc4cc(C)cc(C)c4)c(C(F)(F)F)oc23)CC1`: the Inhibition with Plasmodium falciparum [1] is given as 96%; in the assay with Plasmodium falciparum [2], 90%; with HepG2 it was 6%.

For the compound `Cl.Cn1cnc(-c2ccc3c(c2)CCN(CCC2CCC(NC(=O)/C=C/c4ccc(F)cc4)CC2)CC3)c1` (stereo not drawn), the Inhibition in the assay on Plasmodium falciparum [1] turned out to be 90%; in the assay with Plasmodium falciparum [2], 18%; in the assay with HepG2, 26%.

In the case of `Cc1cccc2nc(-c3ccc(-c4cccc(NC(=O)NCc5cccc(F)c5)c4)cc3)[nH]c12`, the Inhibition is recorded as 94% in the assay with Plasmodium falciparum [1], 5% with Plasmodium falciparum [2] and 27% with HepG2.

Turning to `O=C(Nc1ccccc1)N(Cc1ccc(-c2cccc(CNC3CCCC3)c2)cc1)C1CCN(Cc2ccccc2)CC1.O=C(O)C(F)(F)F`, the results for the Inhibition in the assay on Plasmodium falciparum [1], in the assay on Plasmodium falciparum [2] and with HepG2 were 100%, 67% and 43%, respectively.

In the case of `COc1cc2c(c(Cl)c1OC)CCN(Cc1ccccc1)CC2c1ccc(NC(=O)C(F)(F)F)cc1` (stereo not drawn), the Inhibition stood at 85% in the assay with Plasmodium falciparum [1], 79% in the assay on Plasmodium falciparum [2] and 0% in the assay on HepG2.

Take `Cc1c(Cl)cccc1N=C(S)NN=Cc1ccccn1`: the values for the Inhibition in the assay with Plasmodium falciparum [1], in the assay on Plasmodium falciparum [2] and in the assay on HepG2 were 99%, 85% and 58%, respectively.

Regarding `Cl.N#Cc1cccc(C(O)C2CN(CCC3CCCCC3)CCC2(O)c2ccccc2)c1` (stereo not drawn), the Inhibition is reported as 98% in the assay with Plasmodium falciparum [1], 100% in the assay with Plasmodium falciparum [2] and 0% with HepG2.

With `COc1ccc2c(NN=CC=Cc3ccccc3)ccnc2c1`, the Inhibition is listed as 100% in the assay with Plasmodium falciparum [1], 100% in the assay with Plasmodium falciparum [2] and 9% in the assay on HepG2.

`COC(=O)c1cccc(CNCc2cccc(-c3cccc(-c4nc5cccc(C)c5[nH]4)c3)c2)c1.O=C(O)C(F)(F)F`: the Inhibition in the assay on Plasmodium falciparum [1] was determined as 100%; in the assay with Plasmodium falciparum [2], 47%; with HepG2, 0%.

Take `Cc1ccc(Cc2cnc(CN3CCCCC3)c(O)c2)cc1.Cl`: the Inhibition with Plasmodium falciparum [1] was 93%; with Plasmodium falciparum [2] it was 75%; in the assay with HepG2, 4%.

In the case of `Cc1cccc(-c2cc3cc(Nc4ccnc5cc(-c6nccs6)ccc45)ccc3[nH]2)c1.Cl`, the figures for the Inhibition in the assay with Plasmodium falciparum [1], with Plasmodium falciparum [2] and in the assay on HepG2 were 100%, 100% and 0%, respectively.

Turning to `Oc1cccc(CNCCCN(Cc2ccccc2)c2ccccc2)c1`, the Inhibition came to 99% with Plasmodium falciparum [1], 97% with Plasmodium falciparum [2] and 7% in the assay with HepG2.

With `COc1cccc(-c2ccc3c(-c4cccc(S(C)(=O)=O)c4)cnc(N)c3c2)c1`, the values for the Inhibition in the assay on Plasmodium falciparum [1], with Plasmodium falciparum [2] and in the assay on HepG2 were 96%, 21% and 45%, respectively.

On to `O=C(Nc1ccc(OC2CCN(Cc3ccc(F)cc3)CC2)c(Cl)c1)c1ccoc1.O=C(O)C(F)(F)F`, for which the Inhibition came out at 89% with Plasmodium falciparum [1], 90% in the assay on Plasmodium falciparum [2] and 0% in the assay with HepG2.

Consider `COc1ccc(NC(=O)C2c3ccccc3C(=O)N(C3CCCC3)C2c2cccs2)c(OC)c1` (stereo not drawn), for which the figures for the Inhibition in the assay with Plasmodium falciparum [1], in the assay with Plasmodium falciparum [2] and in the assay on HepG2 were 84%, 54% and 3%, respectively.

Take `COc1ccc(Nc2nc(NCc3cccnc3)cc(-c3ccc(OC)cc3)n2)cc1`: the Inhibition in the assay with Plasmodium falciparum [1] came to 89%; with Plasmodium falciparum [2] it was 16%; with HepG2, 0%.

As for `Cc1cc(=NN=Cc2ccc(Cl)cc2)c2cc(F)ccc2[nH]1`, the Inhibition in the assay with Plasmodium falciparum [1] came to 100%; in the assay on Plasmodium falciparum [2], 98%; in the assay with HepG2, 6%.

For `CC(C)[C@H](NCC(=O)c1ccccc1)C(=O)O.Cl`, the values for the Inhibition in the assay with Plasmodium falciparum [1], in the assay on Plasmodium falciparum [2] and with HepG2 were 99%, 0% and 6%, respectively.

With `CC(=O)Nc1ccc(CN2CCN(C(c3ccc(F)cc3)c3ccc(F)cc3)CC2)cc1`, the Inhibition with Plasmodium falciparum [1] amounted to 93%; in the assay with Plasmodium falciparum [2], 79%; with HepG2, 4%.

On to `CC(=O)COc1c(C2CCN(CCCCNC(=O)c3ccc(-c4ccc(C(F)(F)F)cc4)cc3)CC2)ccc2c1CCCC2`, for which the figures for the Inhibition with Plasmodium falciparum [1], with Plasmodium falciparum [2] and with HepG2 were 99%, 53% and 100%, respectively.

In the case of `Fc1ccc2nc(Nc3nc(-c4ccccn4)cs3)sc2c1`, the Inhibition with Plasmodium falciparum [1] amounted to 100%; in the assay with Plasmodium falciparum [2], 100%; in the assay with HepG2 it was 42%.

For `CCCNC(=O)c1cncc(-c2ccc(CNC3Cc4ccccc4C3)cc2)c1.O=C(O)C(F)(F)F`, the Inhibition in the assay with Plasmodium falciparum [1] was 97%; in the assay on Plasmodium falciparum [2], 21%; in the assay on HepG2 it was 9%.

With `O=C(NCc1cccc(F)c1)Nc1cccc(-c2ccc(-c3nc4cc(C(F)(F)F)ccc4[nH]3)cc2)c1`, the Inhibition was 98% in the assay on Plasmodium falciparum [1], 20% in the assay with Plasmodium falciparum [2] and 50% with HepG2.

As to `O=C(Nc1ccc(C(F)(F)F)cc1)c1ccc(S(=O)(=O)NC2CCCN(CC3CCCCC3)C2)cc1.O=C(O)C(F)(F)F` (stereo not drawn), the figures for the Inhibition in the assay on Plasmodium falciparum [1], in the assay with Plasmodium falciparum [2] and with HepG2 were 99%, 0% and 45%, respectively.
